Laboratory results taken from PubChem BioAssay.
Where “and” joins values, the source holds several entries; their conditions need not be identical. Equal entries are not always repeated. Some structures have more than one record in an assay (separate samples or runs), and their calls can disagree. Calls of active or inactive are those of the source. Unless noted, how the calls were made is not given here.

Columns and labels:
[1] = polyglutamine-triggered caspase-3 activation inhibitors, cell-based (AID 1583); conditions: polyglutamine-induced caspase-3 activation, cell assay; stronger effect = higher value;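 tested at 10 µM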
[2] = liver-stage malaria parasite growth inhibition, primary screen, cell-based, HepG2, luciferase luminescence, HepG2 viability (AID 624349; in the data active means parasite load remaining mostly below about 12%, no sharp cut-off; inactive means mostly above about 10%;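 further: 100% = mean of DMSO negative control wells on the same plate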); conditions: P. berghei liver stage in HepG2, luciferase luminescence, concentration not given here; parasite load remaining: stronger effect = lower value; viability: measured here: HepG2 viability without parasites
[3] = stimulators of nuclear beta-catenin in C2C12, primary screen, imaging, WNT3A-conditioned medium, mouse C2C12, NPC library (AID 1117326; in the data active means nuclear beta-catenin stimulation mostly above about 4.2%, no sharp cut-off; inactive means mostly below about 10%); conditions: stronger effect = higher value
[4] = stimulators of insulin release from INS-1E, primary screen, cell-based, 5 mM glucose, NPC library (AID 1117329;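 active means compound raises insulin release from rat beta cells at 5 mM glucose, no numeric limit stated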); conditions: rat INS-1E insulin secretion, at 10 µM, stronger effect = higher value
[5] = growth inhibition of GSK3B-pretreated HCT116 cells – cell-based, CellTiter-Glo, 0.2 to 20 µM (AID 1117336;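 active means compounds lowering colon cancer cell viability after pretreatment blocking the GSK3B kinase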); conditions: HCT116 viability after GSK3B inhibitor, at 20 µM, stronger effect = higher value
[6] = inhibition of endothelial tube formation, primary screen, imaging, VEGF stimulated, CD31 staining, tube area, NPC library (AID 1117340;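 active means compound that reduces growth-factor-driven endothelial tube area in a mixed cell culture, no cutoff stated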); conditions: VEGF-stimulated ADSC/ECFC co-culture, at 10 µM, stronger effect = higher value
[7] = glucagon-like peptide 1 release enhancers, primary assay, NCI-H716 cell line, NPC library (AID 1117341;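 active means compound raises GLP1 secretion from the human gut endocrine cells, with no numeric limit stated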); conditions: NCI-H716 cells, at 10 µM, stronger effect = higher value
[8] = HCT116 colon cancer cell growth inhibition, primary screen, CellTiter-Glo luminescence, NPC library (AID 1117342;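 active means compounds that lower survival of HCT116 colon cancer cells in the luminescence readout, no numeric limit stated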); conditions: at 20 µM (top of the series)
[9] = CellTiter-Glo luminescent readout of SW480 viability loss, NPC library primary (AID 1117343;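 active means compounds that lower viability of the colon cancer cells in the luminescence readout, with no numeric limit stated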); conditions: CellTiter-Glo luminescence; at 20 µM (top of the series)
[10] = decreased DLD-1 cellular survival, CellTiter-Glo luminescent readout, NPC compound collection, primary HTS (AID 1117346;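 active means compounds that lower survival of DLD-1 colon cancer cells in the luminescence readout, no cutoff given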); conditions: DLD-1 viability, CellTiter-Glo luminescence; at 20 µM (top of the series)
[11] = biological target: 6-phosphogluconate dehydrogenase, decarboxylating (Homo sapiens) (UniProt P52209); experiment: 6PGD enzyme inhibitors, primary screen, biochemical, human, recombinant enzyme, NADPH absorbance (AID 1159550;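 active means at least 20% inhibition of 6-phosphogluconate dehydrogenase activity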); conditions: recombinant 6PGD, NADPH absorbance 341 nm; at 10 µM; stronger effect = higher value
[12] = differential killing of epithelial or mesenchymal cells, primary screen, imaging, PC-3E GFP, TEM4-18 mCherry, co-culture (AID 1345086;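 active means compounds killing one labelled cell type while sparing the other, by normalised counts and ratio limits, not self-fluorescent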;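 on all read-outs here: cells exposed to compound for 72 h before imaging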;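 on red/green cell ratio (normalised): normalised mesenchymal count divided by normalised epithelial count so high means epithelial killing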); conditions: imaging cell counts, at 1 µM; for red/green cell ratio (normalised): actives lie on both sides
[13] = test system: Aerobactin synthetase IucA (Klebsiella pneumoniae hvKP1); experiment: Biochemical IucA enzyme inhibition primary screen of the Spectrum library (AID 1346200); conditions: malachite green pyrophosphate, A620, at 8 µM, stronger effect = lower value;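 further: 100% = wells without compound and 0% = wells lacking enzyme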
[14] = sensitizers of A549 cells to miR-34 induction, primary screen, imaging, A549 dox-inducible miR-34, nuclei and caspase counts (AID 1347080;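 active means compounds whose cell count with miR-34 switched on is under 0.7 times the count with it off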); conditions: A549 miR-34 inducible, Hoechst nuclei count, 48 h
[15] = survival rescue of mitochondrial mutant cells in low glucose, primary screen, MELAS cybrids, Rieske KO mouse fibroblasts, CellTiter-Glo (AID 1508586;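 active means mean z-score across replicates of 1.96 or higher in either the MELAS or the Rieske mutant cell line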;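 further: z relative to plate mean and SD of compound and empty wells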)
[16] = biological target: NAD(+) hydrolase SARM1 (Homo sapiens) (UniProt Q6SZW1); experiment: SARM1 TIR NADase inhibitors, cell lysate, NAD-Glo luminescence (AID 1508614;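 active means compound whose remaining NAD level is above about 45 nM, limit read from the data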); conditions: SAM-TIR HEK293T lysate NADase, at 1 µM, stronger effect = higher value
[17] = biological target: Mitogen-activated protein kinase 7 (Homo sapiens) (UniProt Q13164); experiment: ERK5 transactivation activators in reporter cells, primary screen, cell-based, HTS (AID 1508626;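 active means luciferase signal above three times the same-plate solvent-only control wells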;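 further: luciferase driven by Gal4-ERK5 fusion binding five Gal4 sites before minimal TATA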); conditions: HeLa Gal4-ERK5 transactivation, 18 h, at 5 µM, stronger effect = higher value
[18] = circadian clock period modulators, cell-based, LOPAC library, luminescence reporter (AID 2774); conditions: circadian reporter cells, at 7 µM, actives lie on both sides;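 further: values are relative to mean of DMSO wells on each plate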
[19] = Cy5 fluorescence quenching or enhancement artefacts, artefact control for HCV NS3 helicase inhibitor project, biochemical, LOPAC1280 (AID 687037); conditions: Cy5-DNA-NS3h complex fluorescence interference counterscreen
[20] = viability rescue of complex I mutant cybrids, primary screen, cell-based, galactose medium, ATP luminescence (AID 1645843;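 active means z-score of at least 1.8 in each of two replicates, scored against plate mean and spread of sample wells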;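 further: positive z means more ATP and so rescue of galactose-driven cybrid death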); conditions: complex I mutant cybrid cells, 72 h, stronger effect = higher value
[21] = measured here: epithelial PC-3E GFP cell survival
[22] = measured here: mesenchymal TEM4-18 mCherry cell survival
[23] = MELAS cybrid survival, CellTiter-Glo 48 h, stronger effect = higher value
[24] = Rieske KO mouse fibroblast survival, CellTiter-Glo 72 h

Mitogen-activated protein kinase 7 (Homo sapiens), sequence (Q13164 whole entry, looked up, the tested form may be a part): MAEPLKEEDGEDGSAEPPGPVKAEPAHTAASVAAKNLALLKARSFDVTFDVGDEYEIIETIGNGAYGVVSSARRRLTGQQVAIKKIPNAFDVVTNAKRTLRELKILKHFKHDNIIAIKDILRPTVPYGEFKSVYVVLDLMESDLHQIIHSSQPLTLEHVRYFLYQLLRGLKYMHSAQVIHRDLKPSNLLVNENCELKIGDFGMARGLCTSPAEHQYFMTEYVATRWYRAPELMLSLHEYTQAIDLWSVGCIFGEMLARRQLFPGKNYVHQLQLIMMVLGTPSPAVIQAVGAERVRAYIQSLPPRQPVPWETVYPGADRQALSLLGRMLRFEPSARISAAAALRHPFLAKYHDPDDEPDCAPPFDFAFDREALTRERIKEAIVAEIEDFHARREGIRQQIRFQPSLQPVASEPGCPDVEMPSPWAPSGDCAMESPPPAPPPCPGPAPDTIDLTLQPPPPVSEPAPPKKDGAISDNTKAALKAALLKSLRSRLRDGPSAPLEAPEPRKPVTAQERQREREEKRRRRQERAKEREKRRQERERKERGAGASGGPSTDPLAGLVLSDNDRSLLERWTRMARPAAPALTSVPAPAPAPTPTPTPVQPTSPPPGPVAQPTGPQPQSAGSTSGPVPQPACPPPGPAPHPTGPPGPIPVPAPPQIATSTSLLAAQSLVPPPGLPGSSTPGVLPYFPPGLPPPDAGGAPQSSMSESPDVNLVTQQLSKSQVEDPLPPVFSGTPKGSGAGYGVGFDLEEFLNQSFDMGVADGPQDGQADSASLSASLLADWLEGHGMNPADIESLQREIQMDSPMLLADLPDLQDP
NAD(+) hydrolase SARM1 (Homo sapiens), sequence (Q6SZW1 whole entry, looked up, the tested form may be a part): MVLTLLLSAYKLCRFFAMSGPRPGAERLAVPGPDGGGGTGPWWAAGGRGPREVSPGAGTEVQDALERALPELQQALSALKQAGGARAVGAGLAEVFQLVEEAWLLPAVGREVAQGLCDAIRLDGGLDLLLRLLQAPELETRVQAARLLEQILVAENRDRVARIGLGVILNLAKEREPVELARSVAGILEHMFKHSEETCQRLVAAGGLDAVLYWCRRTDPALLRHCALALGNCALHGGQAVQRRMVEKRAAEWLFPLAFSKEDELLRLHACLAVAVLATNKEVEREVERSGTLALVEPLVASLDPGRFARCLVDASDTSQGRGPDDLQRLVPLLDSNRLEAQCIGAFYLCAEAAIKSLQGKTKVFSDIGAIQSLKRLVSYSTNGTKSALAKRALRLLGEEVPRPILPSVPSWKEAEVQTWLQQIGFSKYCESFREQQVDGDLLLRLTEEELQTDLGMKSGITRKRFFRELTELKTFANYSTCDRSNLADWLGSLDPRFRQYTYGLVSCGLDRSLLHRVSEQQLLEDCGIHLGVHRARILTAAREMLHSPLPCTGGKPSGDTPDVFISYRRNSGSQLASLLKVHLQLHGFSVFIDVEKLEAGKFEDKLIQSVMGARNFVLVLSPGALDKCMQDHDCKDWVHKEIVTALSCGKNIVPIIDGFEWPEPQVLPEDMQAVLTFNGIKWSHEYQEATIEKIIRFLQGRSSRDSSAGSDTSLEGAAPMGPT
6-phosphogluconate dehydrogenase, decarboxylating (Homo sapiens), sequence (P52209 whole entry, looked up): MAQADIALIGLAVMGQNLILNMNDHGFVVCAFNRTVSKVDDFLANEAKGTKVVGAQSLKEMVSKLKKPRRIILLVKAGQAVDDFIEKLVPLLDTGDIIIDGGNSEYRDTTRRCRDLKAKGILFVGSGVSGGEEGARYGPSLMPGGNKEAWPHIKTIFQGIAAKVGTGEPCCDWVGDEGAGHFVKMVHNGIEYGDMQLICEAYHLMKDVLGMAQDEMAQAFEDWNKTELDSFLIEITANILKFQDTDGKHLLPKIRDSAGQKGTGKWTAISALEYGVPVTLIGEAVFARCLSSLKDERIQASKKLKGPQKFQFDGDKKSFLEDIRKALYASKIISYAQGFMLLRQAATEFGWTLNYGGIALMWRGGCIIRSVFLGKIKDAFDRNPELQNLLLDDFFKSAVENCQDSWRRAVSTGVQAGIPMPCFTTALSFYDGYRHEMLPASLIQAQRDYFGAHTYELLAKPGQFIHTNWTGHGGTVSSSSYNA

## C[C@@H]1C[C@@H]([C@H](O)CC2CC(=O)NC(=O)C2)C(=O)[C@@H](C)C1
[1]
  inhibition: 22.7%
[2]
  parasite load remaining: -0.1% (active) and 5.12% (inactive) and 0% (inactive)
  viability: 87.3% and 76.3% and 87.1%
[3]; at 10 µM
  nuclear beta-catenin stimulation: 28.9% (inactive)
[3]; stimulation, at 2 µM
  nuclear beta-catenin stimulation: 25.8%
[4]
  insulin secretion stimulation: -1% (inactive)
[5]
  viability decrease: 88.7% (active)
[6]
  tube area decrease: 103% (active)
[7]
  GLP1 secretion stimulation: -4.7% (inactive)
[8]
  inhibition of viability: 78.7% (active)
[9]
  viability decrease (inhibition): 68.4% (active)
[10]
  viability decrease (inhibition): 67.6% (active)
[11]
  inhibition: -13.3% (inactive)
[12]
  red/green cell ratio (normalised): 0.97 (inactive)
[12]; [21]
  normalised cell number: 0.98
[12]; [22]
  normalised cell number: 0.96
[13]
  activity remaining: 112% (inactive)
[14]; stronger effect = lower value
  fold change: 1.05 (inactive) and 0.852 (inactive)
[14]; measured here: relative caspase fold change +Dox/-Dox
  fold change: 1.03 and 1.84
[14]; measured here: total cells with miR-34 induction, stronger effect = lower value
  cell count: 2100 and 2650
[14]; measured here: total cells without miR-34 induction
  cell count: 1990 and 3110
[15]; [23]
  z-score: -0.121
[15]; [24]
  z-score: 4.57
[16]
  remaining NAD: 10 nM (inactive)
[17]
  luciferase signal: 20 AU (inactive)

## O=c1[nH]c2ccccc2n1C1CCN(CCCC(c2ccc(F)cc2)c2ccc(F)cc2)CC1
[1]
  inhibition: 13.8%
[18]
  period change: 0.045 h (inactive)
[19]
  fluorescence ratio (interference): 1 (inactive)
[3]; at 10 µM
  nuclear beta-catenin stimulation: 7.8% (inactive)
[3]; stimulation, at 2 µM
  nuclear beta-catenin stimulation: 0.2%
[4]
  insulin secretion stimulation: 0.4% (inactive)
[5]
  viability decrease: 98.9% (active)
[6]
  tube area decrease: 108% (active)
[7]
  GLP1 secretion stimulation: -4.5% (inactive)
[8]
  inhibition of viability: 99.6% (active)
[9]
  viability decrease (inhibition): 102% (active)
[10]
  viability decrease (inhibition): 99.3% (active)
[11]
  inhibition: 13.7% (inactive)
[12]
  red/green cell ratio (normalised): 0.96 (inactive)
[12]; [21]
  normalised cell number: 1.24
[12]; [22]
  normalised cell number: 1.19
[13]
  activity remaining: 128% (inactive)
[15]; [23]
  z-score: 0.83 (inactive) and 0.29 (inactive)
[15]; [24]
  z-score: 0.702 and -0.0813
[16]
  remaining NAD: 10 nM (inactive)
[17]
  luciferase signal: 68 AU (inactive)
[20]
  z-score: -1.29 (inactive) and -1.18 (inactive) and -2 (inactive)

## CCC(C)(C)c1ccc(O)cc1
[3]; at 10 µM
  nuclear beta-catenin stimulation: 0.6% (inactive)
[3]; stimulation, at 2 µM
  nuclear beta-catenin stimulation: -0.2%
[4]
  insulin secretion stimulation: -1% (inactive)
[5]
  viability decrease: -20.2% (inactive)
[6]
  tube area decrease: 9.4% (inactive)
[7]
  GLP1 secretion stimulation: 6.1% (inactive)
[8]
  inhibition of viability: 0.6% (inactive)
[9]
  viability decrease (inhibition): -13% (inactive)
[10]
  viability decrease (inhibition): -2.4% (inactive)

## O=c1[nH]c2ccccc2n1CCCN1CCC(n2c(=O)[nH]c3cc(Cl)ccc32)CC1
[18]
  period change: -0.195 h (inactive)
[19]
  fluorescence ratio (interference): 1 (inactive)
[3]; at 10 µM
  nuclear beta-catenin stimulation: 3.1% (inactive)
[3]; stimulation, at 2 µM
  nuclear beta-catenin stimulation: 0.9%
[4]
  insulin secretion stimulation: 41.9% (active)
[5]
  viability decrease: -17.1% (inactive)
[6]
  tube area decrease: 12.9% (inactive)
[7]
  GLP1 secretion stimulation: 6.8% (inactive)
[8]
  inhibition of viability: 13.1% (inactive)
[9]
  viability decrease (inhibition): 13.8% (inactive)
[10]
  viability decrease (inhibition): 15.8% (inactive)
[11]
  inhibition: 2.55% (inactive)
[12]
  red/green cell ratio (normalised): 1.2 (inactive)
[12]; [21]
  normalised cell number: 0.91
[12]; [22]
  normalised cell number: 1.1
[13]
  activity remaining: 117% (inactive)
[15]; [23]
  z-score: -0.488 (inactive) and -0.032 (inactive) and 1.25 (inactive)
[15]; [24]
  z-score: 0.597 and -0.334 and 1.01
[16]
  remaining NAD: 10 nM (inactive)
[17]
  luciferase signal: 44 AU (inactive)
[20]
  z-score: -0.92 (inactive) and -0.455 (inactive) and -0.075 (inactive)
